From PubChem BioAssay (Tox21)
Calls of active or inactive are those of the source. Entries that show only a call come without a potency. Unless noted, the call rests on the fitted dose curve; in most records, active means well fitted curve in the direction sought with a large enough effect in the repeat runs; inconclusive means weak or mixed curves; inactive means no such curve, though single readings can be large; an effect the other way counts as inactive or inconclusive. Non-standard residues stand in square brackets, D forms with d. Residues, ends and D or L forms follow the SMILES beside them. Orn = NCCC[C@H](N)C(=O)O

What was measured:
[1] = qHTS assay for small molecule agonists of the p53 signaling pathway (AID 651631; calls by dose curve; further: nearly all actives have a fitted effect of over 15% in size; further: potency means the concentration at half of the fitted maximal effect)
Method in brief: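 Beta-lactamase reporter activity under p53 response elements was quantified in HCT-116 cells by FRET fluorescence, following 16 h incubation with test compounds at 37 °C and 2 h substrate development at room temperature.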

[2] = qHTS assay for small molecules that induce genotoxicity in human embryonic kidney cells expressing luciferase-tagged ATAD5 (AID 651632); further: nearly all actives have a fitted effect of over 15% in size
Method in brief: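 HEK293T cells carrying a luciferase reporter tagged to ATAD5 were exposed to compound or DMSO vehicle for 16 hr at 37C, 5% CO2. Amplite was added, and after 30 min at room temperature luciferase activity was read as a marker of ATAD5 induction.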

[3] = qHTS assay for small molecule agonists of the p53 signaling pathway - cell viability (AID 651633; calls by dose curve; further: nearly all actives have a fitted effect of over 30% in size; further: potency means the concentration at half of the fitted maximal effect)
Method in brief: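 Viability counter-read: CellTiter-Glo luminescence (30 min, room temperature) in the same p53RE-bla plates. These plates had been exposed to compounds for 16 h at 37 C.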

[4] = qHTS assay for small molecules that induce genotoxicity in human embryonic kidney cells expressing luciferase-tagged ATAD5 - cell viability (AID 651634; calls by dose curve; further: nearly all actives have a fitted effect of over 25% in size; further: potency means the concentration at half of the fitted maximal effect)
Method in brief: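 HEK293T cells expressing luciferase-tagged ATAD5 were exposed to compound or DMSO for 15.5 hr at 37C, 5% CO2. Viability was then read as live-cell protease activity by CellTiter-Fluor fluorescence after 30 min at 37C.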

[5] = qHTS assay for small molecule disruptors of the mitochondrial membrane potential - cell viability (AID 720634; calls by dose curve; further: nearly all actives have a fitted effect of over 20% in size; further: potency means the concentration at half of the fitted maximal effect)
Method in brief: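 HepG2 cells seeded overnight at 37 C, then exposed to compound or DMSO for 1 hr at 37 C, 5% CO2. m-MPI dye added, then CellTiter-Glo for 30 min at room temperature; viability read as ATP luminescence.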

[6] = qHTS assay for small molecule disruptors of the mitochondrial membrane potential (AID 720635); further: potency means the concentration at half of the fitted maximal effect
Method in brief: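 Mitochondrial membrane potential tracked with Mito-MPS dye, red aggregates (ex 540/em 590 nm) against green monomers (ex 490/em 535 nm). Compound treatment 1 hr at 37C, dye 30 min in HepG2.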

[7] = qHTS assay to test for compound auto fluorescence at 590 nm (red) in HepG2 cells (AID 720674)
Method in brief: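 Red autofluorescence (Ex/Em 540/590 nm, Rose Bengal sodium equivalents) was measured in HepG2 cells, 2,000 per well in MEM plus 10% FBS, plated overnight at 37 C. Readings were taken 1 hr after adding 23 nL compound or DMSO, at 37 C and 5% CO2.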

[8] = qHTS assay to test for compound auto fluorescence at 535 nm (green) in HepG2 cells (AID 720675)
[9] = qHTS assay to test for compound auto fluorescence at 460 nm (blue) in HEK293 cells (AID 720678)
Method in brief: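 Blue-channel (Ex/Em 405/460 nm) intensity measured in HEK293 cultures after overnight compound exposure at 37C; signal expressed relative to triamterene. Cells plated 2,000 per well in 10% dialyzed FBS medium and allowed 4-5 hr to attach.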

[10] = qHTS assay to test for compound auto fluorescence at 590 nm (red) in HEK293 cells (AID 720679)
Method in brief: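 Red-channel autofluorescence (Ex/Em 540/590 nm; Rose Bengal sodium reference) was measured after overnight 37C, 5% CO2 exposure of attached HEK293 cells, 2,000 per well in medium with 10% dialyzed FBS.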

[11] = qHTS assay to test for compound auto fluorescence at 535 nm (green) in HEK293 cells (AID 720680)
[12] = qHTS assay to test for compound auto fluorescence at 460 nm (blue) in HEK293 cell free culture (AID 720681)
Method in brief: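 Blue fluorescence (Ex 405/Em 460 nm, triamterene-equivalent) was read immediately after pin transfer of compound or DMSO into medium (DMEM, 10% FBS) without cells.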

[13] = qHTS assay to test for compound auto fluorescence at 535 nm (green) in HEK293 cell free culture (AID 720682)
Method in brief: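 Each library compound, or DMSO control, is added by pintool to medium alone, comprising DMEM and 10% FBS. Emission at 535 nm following 485 nm excitation is quantified against fluorescein.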

[14] = qHTS assay to test for compound auto fluorescence at 590 nm (red) in HEK293 cell free culture (AID 720683)
Method in brief: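 Red-channel autofluorescence of compounds in culture medium (DMEM, 10% FBS), no cells, measured at 540/590 nm. Rose Bengal sodium is the reference fluorophore for equivalence.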

[15] = qHTS assay to test for compound auto fluorescence at 590 nm (red) in HepG2 cell free culture (AID 720684)
Method in brief: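 Plate contents were MEM with 10% FBS plus test compound or DMSO, no cells. Fluorescence was recorded with 540 nm excitation and 590 nm emission.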

[16] = qHTS assay to test for compound auto fluorescence at 460 nm (blue) in HepG2 cell free culture (AID 720685)
Method in brief: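 Compound (23 nL) or DMSO pinned into cell-free MEM with 10% FBS; blue fluorescence read at 405/460 nm excitation/emission, expressed as auto-fluorescence equivalency to triamterene.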

[17] = qHTS assay to test for compound auto fluorescence at 535 nm (green) in HepG2 cell free culture (AID 720686)
[18] = qHTS assay to test for compound auto fluorescence at 460 nm (blue) in HepG2 cells (AID 720687)
Method in brief: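 Blue-channel autofluorescence (Ex/Em 405/460 nm, triamterene-equivalent) was measured after 1 hr compound exposure at 37 C, 5% CO2. Cells were HepG2, plated overnight at 37 C in MEM plus 10% FBS.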

[19] = biological target: Glucocorticoid receptor (Homo sapiens) (UniProt P04150); assay: qHTS assay to identify small molecule agonists of the glucocorticoid receptor (GR) signaling pathway (AID 720691; active means well fitted activation curve with a large enough effect in the signal ratio in the repeat runs, not every such curve was filed as active; inconclusive means weak or mixed curves, or effect the other way; inactive means no such curve, though single readings can be large or run the other way; the % refers to the signal ratio; further: potency means the concentration at half of the fitted maximal effect); conditions: GR-bla HeLa, beta-lactamase reporter ratio, 18 h; activation: at 62.4 µM (top of the series)
Glucocorticoid receptor (Homo sapiens), sequence (P04150 whole entry, looked up): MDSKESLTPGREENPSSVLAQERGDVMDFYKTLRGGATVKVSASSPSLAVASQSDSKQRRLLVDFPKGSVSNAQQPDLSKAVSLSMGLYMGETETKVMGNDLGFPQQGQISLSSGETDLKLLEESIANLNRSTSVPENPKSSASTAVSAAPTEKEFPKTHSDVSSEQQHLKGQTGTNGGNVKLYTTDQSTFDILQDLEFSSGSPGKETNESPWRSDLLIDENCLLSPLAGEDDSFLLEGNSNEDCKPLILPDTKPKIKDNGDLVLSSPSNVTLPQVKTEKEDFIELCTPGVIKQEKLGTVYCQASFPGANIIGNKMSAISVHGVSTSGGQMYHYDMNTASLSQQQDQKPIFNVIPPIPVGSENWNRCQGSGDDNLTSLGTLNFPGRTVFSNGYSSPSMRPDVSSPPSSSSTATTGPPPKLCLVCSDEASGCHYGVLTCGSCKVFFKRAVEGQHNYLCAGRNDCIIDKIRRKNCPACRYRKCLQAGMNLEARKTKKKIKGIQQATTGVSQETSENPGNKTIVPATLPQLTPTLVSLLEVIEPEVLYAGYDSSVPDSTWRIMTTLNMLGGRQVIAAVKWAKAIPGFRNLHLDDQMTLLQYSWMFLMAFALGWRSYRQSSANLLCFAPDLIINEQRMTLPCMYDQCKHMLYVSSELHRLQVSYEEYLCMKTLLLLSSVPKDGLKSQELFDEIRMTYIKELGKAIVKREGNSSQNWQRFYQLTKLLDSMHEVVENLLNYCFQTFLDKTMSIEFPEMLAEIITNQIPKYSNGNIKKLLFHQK
Method in brief: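 GR-bla HeLa cells (beta-lactamase reporter under glucocorticoid response element) were plated 4 h at 37 C/5% CO2, given compounds in DMSO, and incubated 18 h at 37 C. LiveBLAzer B/G FRET substrate was added for 2 h at room temperature, then fluorescence intensity read.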

[20] = biological target: Glucocorticoid receptor (Homo sapiens) (UniProt P04150); assay: qHTS assay to identify small molecule antagonists of the glucocorticoid receptor (GR) signaling pathway (AID 720692; active means well fitted inhibition curve with a large enough effect in the signal ratio in the repeat runs, not every such curve was filed as active; inconclusive means weak or mixed curves, or effect the other way; inactive means no such curve, though single readings can be large or run the other way; the % refers to the signal ratio)
Method in brief: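 GR-bla HeLa cells (beta-lactamase reporter under glucocorticoid response element) were pre-plated 4 h at 37 C, treated with compounds plus 5 nM dexamethasone (final) for 18 h, then read by LiveBLAzer B/G FRET fluorescence after 2 h.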

Row | SMILES | Potency [1] | Potency [2] | Potency [3] | Potency [4] | Potency [5] | Potency [6] | outcome [7] | Potency [8] | Potency [9] | outcome [10] | outcome [11] | Potency [12] | outcome [13] | outcome [14] | outcome [15] | Potency [16] | Potency [17] | Potency [18] | Potency [19] | Potency [20]
1 | CC(C)C[C@@H](NC(=O)[C@@H](O)[C@H](N)Cc1ccccc1)C(=O)O | inactive | inactive | inactive | inactive | inactive | inactive | inactive | inactive | inactive | inactive | inactive | inactive | inactive | inactive | inactive | inactive | inactive | inactive |  | 
2 | CO/N=C(\C(=O)N[C@@H]1C(=O)N2C(C(=O)O)=C(C[N+]3(C)CCCC3)CS[C@H]12)c1csc(N)n1 | inactive | inactive | inactive | inactive | inactive | inactive | inactive | inactive | inactive | inactive | inactive | inactive | inactive | inactive | inactive | inactive | inactive | inactive | inactive | inactive
3 | OCC1(CO)COC(C(Cl)(Cl)Cl)OC1 | inactive | inactive | inactive | inactive | inactive | inactive | inactive | inactive | inactive | inactive | inactive | inactive | inactive | inactive | inactive | inactive | inactive | inactive | inactive | 
4 | CC(C)(C)C(=O)OCC(=O)[C@H]1CC[C@H]2[C@@H]3CCC4=CC(=O)CC[C@]4(C)[C@H]3CC[C@]12C | inactive | inactive | inactive | inactive | inactive | inactive | inactive | inactive | inactive | inactive | inactive | inactive | inactive | inactive | inactive | inactive | inactive | inactive |  | 
5 | CCOc1ccc(S(=O)(=O)O)c2cccnc12 | inactive | inactive | inactive | inactive | inactive | inactive | inactive | inactive | inactive | inactive | inactive | inactive | inactive | inactive | inactive | inactive | inactive | inactive | inactive | inactive
6 | CS(=O)(=O)c1ccc([C@@H](O)[C@@H](COC(=O)CN)NC(=O)C(Cl)Cl)cc1 | inactive | inactive | inactive | inactive | inactive | inactive | inactive | inactive | inactive | inactive | inactive | inactive | inactive | inactive | inactive | inactive | inactive | inactive |  | 
7 | CO/N=C(\C(=O)N[C@@H]1C(=O)N2C(C(=O)[O-])=C(C[n+]3cccc4c3CCC4)CS[C@H]12)c1csc(N)n1 | inactive | inactive | inactive | inactive | inactive | inactive | inactive | inactive | inactive | inactive | inactive | inactive | inactive | inactive | inactive | inactive | inactive | inactive |  | 
8 | CC(C)[C@H](NC(=O)[C@H](CC(=O)O)NC(=O)[C@H](CCCCN)NC(=O)[C@@H](N)CCCN=C(N)N)C(=O)N[C@@H](Cc1ccc(O)cc1)C(=O)O (H-RKDVY-OH) | inactive | inactive | inactive | inactive | inactive | inactive | inactive | inactive | inactive | inactive | inactive | inactive | inactive | inactive | inactive | inactive | inactive | inactive | inactive | inactive
9 | CC(C)CCC[C@@H](C)[C@H]1CC[C@H]2[C@@H]3CC[C@@H]4C[C@H](O)CC[C@]4(C)[C@H]3CC[C@]12C | inactive | inactive | inactive | inactive | inactive | inactive | inactive | inactive | inactive | inactive | inactive | inactive | inactive | inactive | inactive | inactive | inactive | inactive | inactive | 
10 | CC(C)C[C@@H]1NC(=O)[C@H](CCCN)NC(=O)[C@H](C(C)C)NC(=O)[C@@H]2CCCN2C(=O)[C@@H](Cc2ccccc2)NC(=O)[C@H](CC(C)C)NC(=O)[C@H](CCCN)NC(=O)[C@H](C(C)C)NC(=O)[C@@H]2CCCN2C(=O)[C@@H](Cc2ccccc2)NC1=O (cyclo(V[Orn]L[dF]PV[Orn]L[dF]P)) | 1880 nM (active) | inactive | 2660 nM (active) | 2980 nM (active) | 13300 nM (active) | 237 nM (active) | inactive | inactive | inactive | inactive | inactive | inactive | inactive | inactive | inactive | inactive | inactive | inactive | 23900 nM [inconclusive] (active) | 
11 | CC[C@H]1OC(=O)[C@H](C)C(=O)[C@H](C)[C@@H](O[C@@H]2O[C@H](C)C[C@H](N(C)C)[C@H]2O)[C@](C)(OC)C[C@@H](C)C(=O)[C@H](C)[C@H]2N(CCCCn3cnc(-c4cccnc4)c3)C(=O)O[C@]12C | inactive | inactive | inactive | inactive | inactive | inactive | inactive | inactive | inactive | inactive | inactive | inactive | inactive | inactive | inactive | inactive | inactive | inactive | inactive | inactive
12 | COc1ccc(/C=C/C(=O)O)cc1 | inactive | inactive | inactive | inactive | inactive | inactive | inactive | inactive | inactive | inactive | inactive | inactive | inactive | inactive | inactive | inactive | inactive | inactive | inactive | inactive
